Rows were chosen to be rich in hits. Some 1.4% of all compounds tested hit in one or more screens of this group.
MenB inh: M. tuberculosis MenB inhibitors, primary screen, biochemical, absorbance; 1,4-dihydroxy-2-naphthoyl-CoA synthase (Mycobacterium tuberculosis (strain ATCC 25618 / …; MenB enzyme assay, absorbance read-out; inhibition, % (no concentration beside the values); 0.43% of 100,000 active; in the data active = inhibition above about 21%, passing the limit was not always enough
Mtb MbtI inh: MbtI salicylate synthase inhibitors, primary screen, biochemical, fluorescence intensity; inhibition, % (no concentration beside the values); AID 493033, 2011; P9WFX0; 0.89% of 100,000 active; purified MbtI enzyme, fluorescence intensity read-out; in the data active = inhibition mostly above about 56%, no sharp cut-off; inactive = mostly below about 77%
Polio RdRp inh: poliovirus RdRp elongation inhibitors, primary screen, biochemical, fluorescence polarization, total intensity. 0.66% of 150,000 active. poliovirus polymerase elongation; active compounds read low. Genome polyprotein (Poliovirus type 1 (strain Mahoney)), P03300. % elongation, % (compound at 16.7 µg/mL); in the data active = % elongation below about 90%
Target sequence (P03300 1749-2209 limits assumed): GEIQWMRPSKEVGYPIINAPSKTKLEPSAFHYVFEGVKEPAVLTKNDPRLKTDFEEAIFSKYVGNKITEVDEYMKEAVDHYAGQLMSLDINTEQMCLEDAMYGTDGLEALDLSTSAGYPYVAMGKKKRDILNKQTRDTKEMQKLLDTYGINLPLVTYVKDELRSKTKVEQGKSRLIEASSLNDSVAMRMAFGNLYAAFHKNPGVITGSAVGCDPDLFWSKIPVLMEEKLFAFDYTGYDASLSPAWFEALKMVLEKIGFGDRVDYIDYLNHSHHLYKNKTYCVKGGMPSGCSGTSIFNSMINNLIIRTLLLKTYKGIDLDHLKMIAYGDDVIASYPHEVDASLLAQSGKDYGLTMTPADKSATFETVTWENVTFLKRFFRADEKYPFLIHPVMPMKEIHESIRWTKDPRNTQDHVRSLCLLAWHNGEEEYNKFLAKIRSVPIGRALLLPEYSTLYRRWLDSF
AID504770: growth inhibition of E. coli YBA685, primary screen, V. cholerae RctB inhibitors; z-score (no concentration beside the values); AID 504770, 2011; E. coli YBA685 rctB-dependent plasmid, OD600 growth, 3 h; active compounds read low; 0.27% of 130,000 active; in the data active = z-score below about -2, passing the limit was not always enough
Starred values were filed as active, the others as inactive; i = inactive; x = no result given.

SMILES | MenB inh | Mtb MbtI inh | Polio RdRp inh | AID504770
Cc1ccc(CNC(=O)CN2NS(=O)(=O)c3ccccc3C2=O)cc1 | -8 | 91* | 100 | -0.1
CS(=O)(=O)Cc1cccc(C(=O)N2CCc3ccccc32)c1 | 1 | 18 | 105 | 0.65
CC(C)(C)NCC(O)c1ccccc1Cl (stereo not drawn) | 55* | -2 | 102 | 0.75
CCOc1cc2c3c(c1)C1(Nc4ccccc4CO1)C(=O)N3C(C)(C)CC2C (stereo not drawn) | -1 | -6 | 98 | 0.1
COCc1nnc(NC(=O)C2CCN(C(=O)c3ccco3)CC2)s1 | -2 | 92* | 93 | 0.7
CCC(C)CCCNc1n[nH]c(=S)s1 (stereo not drawn) | -19 | 98* | 96 | 0.3
CCCCn1c(=O)n(C)c(=O)c2cc3c(nc21)-c1cc(F)ccc1OC3O (stereo not drawn) | -64 | -12 | 103 | 0.45
O=S1(=O)CCC(NC(=S)SCc2ccccc2)C1 (stereo not drawn) | x | x | x | -3.8*
CCOc1cc(CNCC(c2ccc(OC)cc2)N2CCCCC2)ccc1OC(C)C(=O)N(C)C (stereo not drawn) | 49* | -11 | 99 | 0.6
CC(=O)Oc1ccccc1C(=O)NC(C)(C)C | 3 | x | 109 | 0.15
CN(Cc1nc2ccccc2c(=O)[nH]1)C(=O)COc1ccc2c(c1)CCC2 | -35 | -12 | 55* | 1.5
CC(CC(=O)NCC(c1ccc(F)cc1)N1CCOCC1)n1ccnc1 (stereo not drawn) | 0 | -1 | 98 | -0.75
Cc1cc(N)cc(C(=O)O)c1O | 37* | 10 | 99 | 1.2
CCOc1ccc(NC(=O)CC(=O)Nc2ccc(OCC)cc2)cc1 | -5 | -1 | 97 | 1.1
O=S(=O)(NN1CCOCC1)c1cccc2cccnc12 | 12 | 9 | 101 | -0.6
COC(=O)C1=NC=CN2CCS(=O)(=O)N=C12 | -29 | 18 | x | 0.2
CC(=C/C(=O)O)/C=C/c1ccccc1 | -23 | 30 | 102 | 0.85
CCC(=O)Nc1cccc2cccnc12 | -9 | 6 | 102 | 1.4
CCOC(=O)C1(C(=O)OCC)CCC1 | 16 | -1 | 97 | 1.2
COc1ccc(S(=O)(=O)N2CCc3ccccc3C2C(=O)O)cc1 (stereo not drawn) | x | 2 | x | 1.6
Cc1c(C(=O)NNc2ncnc3sc4c(c23)CCCC4)oc2ccccc12 | -21 | -5 | 104 | -4.2*
N#Cc1ccccc1CO/N=C/c1ccc(N2CCOCC2)cc1 | 9 | -7 | 102 | 0.1
CC(C#N)(NC(=O)CSc1ccc(S(=O)(=O)N2CCCCC2)cn1)C1CC1 (stereo not drawn) | -19 | 14 | 101 | 0.8
NC(=O)C1CCN(C2CC(=O)N(Cc3ccc4c(c3)OCO4)C2=O)CC1 (stereo not drawn) | -39 | 86* | 103 | 0.75
N#Cc1cccc(NC(=S)NC(=O)c2cccs2)c1 | -38 | -2 | 104 | 2.2
SMILES | MenB inh | Mtb MbtI inh | Polio RdRp inh | AID504770
Cc1ccc(C(=O)CSC2=NCCCCC2)cc1 | 33* | 16 | 93 | -0.85
CCc1nc2ccccc2c(N)c1C | 14 | x | 90* | -0.85
S=c1[nH]ccn1Cc1ccccc1 | -1 | 68* | 102 | -0.45
COc1ccc(Cn2c(=O)c3ccccc3n3c(-c4ccccc4O)nnc23)cc1 | -13 | -12 | 106 | 1.1
O=C(N/N=C1\C/C(=N\NC(=O)c2ccncc2)c2ccccc21)c1ccncc1 | -206 | -34 | 87* | -2.3
COc1ccccc1CNC(=O)c1cnc(SC)nc1C | x | x | 115 | x
CCCCN=C1NN=C(c2ccc(Cl)cc2)C(C)S1 (stereo not drawn) | -29 | 40 | 101 | 0.2
CCNc1nc(NCC)nc(NCCO)n1 | 32* | -14 | 99 | -0.45
COc1ccc(-c2nc3c(=O)n(C)c(=O)nc-3n(C)n2)cc1OC | x | -3 | x | -0.25
N#Cc1c(N)sn(-c2ccccc2)c1=S | -5 | 94* | 79* | -0.35
O=C(NN=C1C2CC3CC(C2)CC1C3)c1ccncc1 | 4 | 5 | 100 | -0.1
NC(=O)C1CCN(CC(O)Cc2ccc3c(c2)OCO3)CC1 (stereo not drawn) | x | x | x | -0.65
O=c1oc2c3c(ccc2c2ccccc12)OCN(Cc1cccc(Cl)c1)C3 | x | x | 85* | x
Cc1nn(-c2ccccc2)c2c1P(=S)(N1CCOCC1)N(C)C(c1ccccc1)=N2 (stereo not drawn) | -5 | 80 | 82* | -0.5
Cc1cc(C)cc(NC(=O)CSCCn2c(C)csc2=O)c1 | -17 | 11 | 103 | 0.35
CN1CSC2=C(C#N)C(c3ccccc3)CC(=O)N2C1 (stereo not drawn) | -17 | 86* | 94 | -0.25
O=C(CCS(=O)(=O)c1ccccc1)N(Cc1ccccn1)c1nc2ccccc2s1 | -6 | 71* | 104 | 1.4
Cc1ccc(S(=O)(=O)c2ccccc2)cc1S | -12 | x | 62* | 0.55
O=C1N/C(=N\Nc2ccccc2)S/C1=C\c1ccccc1 | -36 | 80* | 108 | -0.45
CSc1ccccc1NC(=O)CN1CCc2ccccc21 | -9 | 4 | 88* | 0.1
O=C1Cc2ccccc2CC(=O)N1 | -3 | -23 | 101 | -0.7
O=C(O)CSC1=NC2CCCCC2N1 (stereo not drawn) | 33* | 3 | 99 | -0.55
COc1cc(C2CC(=O)N3CN(Cc4ccccc4)CSC3=C2C#N)cc(Br)c1O (stereo not drawn) | -13 | 53 | 101 | 0.3
CCc1ccc(C(=S)N2CCOCC2)cc1 | 0 | 26 | 100 | -0.55
C=CCc1cccc(O)c1O | x | 89* | 101 | -0.05
SMILES | MenB inh | Mtb MbtI inh | Polio RdRp inh | AID504770
CC(C)(Oc1ccccc1OC(=O)c1ccccc1)C(=O)CBr | x | 62* | 102 | 0
N=C1C(c2nc3ccccc3s2)=C(O)CN1N1C(=O)c2ccccc2C1=O | 0 | 54 | 89* | -0.05
CN(C)Cc1ccc(C(=O)O)o1 | 15 | 2 | 100 | 0
COc1ccc(C(=O)CSc2nnc(-c3ccco3)c(-c3ccco3)n2)cc1 | 30* | 54 | 98 | 0.75
COc1ccc(C/C(N)=N/O)cc1OC | 21* | 1 | 101 | -0.25
CC1CC(C)CN(C(=O)CSc2nc3ccccc3c3nc4ccccc4n23)C1 (stereo not drawn) | 1 | 5 | 102 | -0.95
COC(=O)c1c(NC(=S)Nn2cnnc2)sc2c1CCC(C)C2 (stereo not drawn) | -15 | 85* | 99 | -0.2
CSc1ccc(CCNC(=O)CCc2c(C)nc3c4cccnc4nn3c2C)cc1 | x | x | 14* | x
O=c1[nH]c(=S)[nH]c(O)c1-c1ccccc1 | -56 | 85* | 101 | -0.55
O=C1CSc2nnc(Cn3nnc4ccccc43)n2N1 | 3 | 87* | 97 | 0.5
CC(C)Cc1cc(C(=O)O)nc(=O)[nH]1 | 38* | 8 | 99 | 1.4
CC(=O)Nc1nc(-c2ccc3c(c2)OCCO3)cs1 | x | x | x | 0.4
COC(=O)c1cncc(Br)c1 | x | x | x | 0.1
Cc1ccc(Nc2nnns2)cc1C | -18 | 60* | 94 | -0.95
O=C1C=CC(=O)C(c2ccc(C(=O)O)cc2)=C1 | -3 | 91* | 97 | 0.2

High-throughput results (PubChem BioAssay)
